# From PubChem BioAssay
# Only some compounds are listed: those with a hit (about 9.8% of all), similar ones and a draw of the others.
# ALDH1A1 inh: qHTS Assay for Inhibitors of Aldehyde Dehydrogenase 1 (ALDH1A1) | Purified ALDH1A1, NADH fluorescence, propionaldehyde substrate | Potency, µM (series often up to 75.3 µM), inactives show at the highest dose activity, negative = inhibition, hits mostly inhibitors | 7.3% of 220,000 active | AID 1030, 2008; active means well fitted inhibition curve with a large enough effect, not every such curve was filed as active; inconclusive means small, poorly fitted or top-dose-only effect, or another doubt; inactive means no such curve, though single readings can be large or run the other way;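 further: potency means the concentration at half of the fitted maximal effect; plate controls were no enzyme wells and a reference inhibitor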
# HTT cytoprotect: qHTS Multiplex Assay to Identify Dual Action Probes in a Cell Model of Huntington: Cytoprotection (ATP) | 0.14% of 230,000 active | PC12 HTT-Q103 induced, cytoprotection, ATP luminescence, 40 h | AID 1471, 2008 | Potency, µM (top dose mostly 56.4 µM), for inactives: cytoprotection (ATP increase), hits mostly activators; further: potency means the concentration at half of the fitted maximal effect; % of control where 0% means no effect; nearly all actives have a fitted effect of over 45% in size
#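 PC12 cells with ecdysone-inducible HTT exon 1 Q103-GFP, induced with 100 nM tebufenozide and co-treated with library compounds in a dose series (1536-well, 1500 cells/well). Cytoprotection read as ATP content by ATPlite luminescence.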
# HTT aggregate: qHTS Multiplex Assay to Identify Dual Action Probes in a Cell Model of Huntington: Aggregate Formation (GFP); Potency, µM (titrated, usually from 46.1 µM), without a hit: at the top dose activity change, negative = inhibition, actives largely listed as inhibitors; PC12 HttQ103-GFP aggregates, Acumen cytometry, 40 h; 1.1% of 220,000 active; AID 1688, 2009; further: potency means the concentration at half of the fitted maximal effect; on the % scale 0 is the no-effect control and ±100 the full control effect; nearly all actives have a fitted effect of over 60% in size
#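 PC12/HTTQ103-GFP, ecdysone-inducible; teb 100 nM; cpd qHTS titration; GFP aggregates read on laser cytometer, Ex 488/Em 500-530 nm.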
# CBFb-RUNX1 inh: qHTS Assay for Compounds Blocking the Interaction Between CBF-beta and RUNX1 for the Treatment of Acute Myeloid Leukemia; 230,000 tested, under 10 active; Runt-related transcription factor 1 (Homo sapiens) + Core-binding factor subunit beta …; AlphaScreen CBFb-His/RUNX1-biotin binding, biochemical; Potency, µM (titrated, usually from 59.8 µM), for inactives: top-dose activity, negative = inhibition, usual class: inhibitors; further: % of control where 0% means no effect
# Target sequence (Q01196 whole entry, looked up): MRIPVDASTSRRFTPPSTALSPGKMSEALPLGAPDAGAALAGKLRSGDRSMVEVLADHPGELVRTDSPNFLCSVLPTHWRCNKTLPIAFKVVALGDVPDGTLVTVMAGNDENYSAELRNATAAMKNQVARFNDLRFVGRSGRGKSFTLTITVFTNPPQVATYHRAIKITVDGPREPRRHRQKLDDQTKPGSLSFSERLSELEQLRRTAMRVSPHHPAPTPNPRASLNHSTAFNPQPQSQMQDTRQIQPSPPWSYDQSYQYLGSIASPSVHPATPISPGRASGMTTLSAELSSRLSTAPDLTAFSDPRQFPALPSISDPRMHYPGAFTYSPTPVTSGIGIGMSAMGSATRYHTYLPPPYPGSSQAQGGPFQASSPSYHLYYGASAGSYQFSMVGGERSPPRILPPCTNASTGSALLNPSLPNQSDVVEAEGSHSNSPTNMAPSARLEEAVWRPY
# Target sequence (Q13951 whole entry, looked up): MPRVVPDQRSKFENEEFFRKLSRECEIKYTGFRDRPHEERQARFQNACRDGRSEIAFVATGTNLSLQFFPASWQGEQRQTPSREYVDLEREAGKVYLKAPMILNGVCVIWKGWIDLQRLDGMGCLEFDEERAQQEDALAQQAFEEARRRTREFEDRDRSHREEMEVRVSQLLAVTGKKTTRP
#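 AlphaScreen proximity signal reports loss of binding between His-tagged CBF-beta and biotin-labelled RUNX1, each at 30 nM. Proteins are pre-associated for 20 minutes, compounds added for 15 minutes, then beads for 90 minutes, all at ambient temperature.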
# KDM4E inh: qHTS Assay for Inhibitors of Human Jumonji Domain Containing 2E (JMJD2E); AID 2147, 2009; 1.6% of 230,000 active; JMJD2E catalytic domain, FDH-coupled NADH fluorescence (FDH is formaldehyde dehydrogenase); Potency, µM (top dose mostly 57.1 µM), without a hit: at the top dose activity change, negative = inhibition, usual class: inhibitors; active means well fitted inhibition curve with a large enough effect, not every such curve was filed as active; inconclusive means small, poorly fitted or top-dose-only effect, or another doubt; inactive means no such curve, though single readings can be large or run the other way;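 further: potency means the concentration at half of the fitted maximal effect; 0% = wells with enzyme and -100% = buffer wells without enzyme; nearly all actives have a fitted effect of over 50% in size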
# HPGD inh: qHTS Assay for Inhibitors of HPGD (15-Hydroxyprostaglandin Dehydrogenase) | 15-hydroxyprostaglandin dehydrogenase [NAD(+)] (Homo sapiens), P15428 | purified HPGD, NADH fluorescence kinetic, PGE2 substrate | Potency, µM, for inactives: top-dose activity change, negative = inhibition, most hits filed as inhibitors | 4.3% of 150,000 active | AID 894, 2007; active means well fitted inhibition curve with a large enough effect, not every such curve was filed as active; inconclusive means small, poorly fitted or top-dose-only effect, or another doubt; inactive means no such curve, though single readings can be large or run the other way; further: potency means the concentration at half of the fitted maximal effect; on the % scale 0 is the no-effect control and ±100 the full control effect
#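 20 nM HPGD preincubated 15 min at room temperature with compound in 50 mM Tris-HCl pH 8, 0.01% Tween 20. Started with 1 mM NAD+ and 30 uM prostaglandin E2; NADH fluorescence (360/450 nm) read 5 times over 30-s intervals, last minus first.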
# Starred values were filed as active, the others as inactive; ? = inconclusive; · = not tested or not shown; [ ] = dose if it differs, or a comment. Unless noted, the call rests on the fitted dose curve; in most records, active means well fitted curve in the direction sought with a large enough effect; inconclusive means small, poorly fitted or top-dose-only effect, or another doubt; inactive means no such curve, though single readings can be large; an effect the other way counts as inactive or inconclusive.
SMILES,ALDH1A1 inh,HTT cytoprotect,HTT aggregate,CBFb-RUNX1 inh,KDM4E inh,HPGD inh
Cn1c(=O)c(C(=O)c2ccccc2)nc2ccccc21,0%,-15%[0.074 µM],-5%,2%,-3%,-21%
O=c1c2ccc(Cl)cc2nc(-c2cccc(C(F)(F)F)c2)n1O,11%,-69%,?,-2%,32µM*,-11%
CCOC(=O)C(C)Sc1nc2c(c(=O)[nH]c(=O)n2C)n1CCc1ccccc1 (stereo not drawn),13µM*,-15%[10 µM],?,-5%,-2%,-15%
O=c1/c(=C/c2ccccn2)sc2nc3ccccc3n12,6%,-6%,8%,3%,-7%,-8%
Cc1ccc(C(=O)O)cc1-n1c(C)cc(C=O)c1C,2µM*,9%[10 µM],1%[9.22 µM],-2%,10%,·
COc1cc(NC(=O)CC2NCCNC2=O)cc(OC)c1 (stereo not drawn),2%,5%,12%,6%,-1%,-1%
Cc1cccc(C)c1-n1nnnc1S(=O)(=O)Cc1ccccc1Cl,?,-8%,?,?,-1%,-18%
O=C(CSC1=NS(=O)(=O)c2ccccc21)Nc1ccccc1,0.56µM*,1%,16%,5%,-13%,16µM*
Cc1c(S(=O)(=O)c2ccccn2)c(N)n(Cc2cccc(Cl)c2)c1C,·,-12%[10 µM],-9%[9.22 µM],-2%,-24%,·
O=[N+]([O-])c1cc(C(F)(F)F)ccc1N1CCC(O)CC1,11µM*,19%[10 µM],-6%[9.22 µM],1%,6%,·
Cc1ccc(S(=O)(=O)NCc2ccc(C(=O)N3CCCC3)cc2)cc1,?,·,-2%,-6%,-3%,20µM*
CCN(CC)C(=S)SCC(=O)Nc1ccc(F)cc1,?,-15%,10%,1%,7%,18µM*
CC1CCCCN1S(=O)(=O)c1ccc(NC(=O)CSc2nnnn2C)cc1 (stereo not drawn),22µM*,-6%,-22%,9%,-1%,-30%
COC(=O)COc1ccc(S(=O)(=O)NCCC2=CCCCC2)cc1,22µM*,-12%[10 µM],-9%,10%,-5%,-1%
CC(=O)N1CCC2(CC1)CCN(c1ccccn1)CC2,?,-6%,·,·,·,?
CN(C)c1nc(N)c([N+](=O)[O-])c(NCC2CCCO2)n1 (stereo not drawn),·,30%[10 µM],2%[9.22 µM],9%,11%,·
CCn1cc(C(=O)NCc2ccco2)c(=O)c2cc(S(=O)(=O)N3CCCCCC3)ccc21,8.9µM*,-95%[10 µM],13µM*,-3%,-15%,-24%
CCCNC(=O)C1CCN(S(=O)(=O)c2cccs2)CC1,4%,-37%,-1%,10%,-7%,·
Cc1ccc(CN2CCN(Cc3cnc(C)s3)CC2CCO)cc1 (stereo not drawn),15%,-44%,0%,12%,-4%,·
Cc1ncc2c(c1O)COP(=O)(O)OC2,5%,-5%,·,14%[21.7 µM],?,-1%
CCn1c(C)nc2cc(C(=O)n3cc(C(=O)c4ccccc4O)cn3)ccc21,4%,-32%,2%,1%,-9%,·
CC1(C)[C@@H]2CC[C@]1(CC(=O)O)[C@H](Cl)C2,-4%[13.5 µM],-6%[10 µM],·,·,·,-15%
COCCCN1C(=O)C(O)=C(C(=O)c2ccc(C)o2)C1c1cccc(Br)c1 (stereo not drawn),11%,-15%,19%,6%,-7%,-10%
C#CCOCCOCCOCCNc1nc(N2CCN(C(=O)[C@H]([C@@H](C)CC)n3cc([C@@H](N)Cc4ccc(O)cc4)nn3)CC2)nc(N2CCN(C(=O)[C@H](CCCCN)n3cc([C@@H](N)CC(C)C)nn3)CC2)n1,-3%,22%[10 µM],21%[9.22 µM],12%,-2%,·
COCC(=O)Nc1sc2c(c1C(=O)OC)CCC(C)C2 (stereo not drawn),?,9%,-12%,13%,?,-10%
SMILES,ALDH1A1 inh,HTT cytoprotect,HTT aggregate,CBFb-RUNX1 inh,KDM4E inh,HPGD inh
O=S1(=O)c2ccccc2N=NN1Cc1cc(Cl)cc(Cl)c1,?,-2%,-13%,-11%,0%,?
O=C(NC1CCCc2ccccc21)C1CCN(S(=O)(=O)c2ccccc2F)CC1 (stereo not drawn),?,-11%[10 µM],6%,-8%,-10%,-13%
Oc1ccccc1C(=S)N1CCN(c2cccc(Cl)c2)CC1,10µM*,26%[10 µM],7%[9.22 µM],-7%,-1%,·
CC1CC1C(=O)Nc1nc(-c2ccccn2)cs1 (stereo not drawn),10µM*,-10%,-42%,?,-18%,14µM*
CCN(c1nc(N)c(C(=O)N=C(N)N)nc1Cl)C(C)C,-4%,32%[1.9 µM],·,-6%,8%,-16%
Cc1ccc(S(=O)(=O)NCc2c(-c3ccccc3)noc2C)cc1,4µM*,-3%[10 µM],-7%[9.22 µM],?,2%,·
Cn1c(=O)c2c(nc(CN3CCN(Cc4ccccc4)CC3)n2Cc2cccc(Cl)c2)n(C)c1=O,?,-8%,-14%,16%,-1%,5%
NC(=S)NCCC[C@H](N)C(=O)O,?,-14%,·,-7%,·,·
Cc1c(C(=O)OC(C)C)sc(N)c1C(=O)OC(C)C,?,-20%[10 µM],-6%,-4%,-1%,22µM*
Brc1ccc2ncnc(NCc3ccco3)c2c1,?,-11%,8.9µM*,-5%,8%,?
O=C(NC1(O)C(=O)c2ccccc2C1=O)c1ccccc1,1.4µM*,12%[10 µM],?,8%,?,-4%
N#CCCn1c(=O)c(-c2ccc(F)cc2)nc2cnc(Oc3cccc(Cl)c3)nc21,?,3.2µM*,·,·,·,-18%
Cn1nc(C(=O)Nc2sc3c(c2C#N)CCCC3)ccc1=O,2.2µM*,-61%,-3%,4%,2%,·
Cc1cccc(C(=O)N2CCN(c3ccc([N+](=O)[O-])c(N4CCOCC4)c3)CC2)c1,5µM*,-14%,-1%,-7%,-3%,-16%
COc1cc2c(cc1OC)-c1c(OC)c(OC)cc3ccnc(c13)C2=O,-4%,-44%[1.9 µM],?,-9%[21.7 µM],?,8.9µM*
COc1cccc(C(C)NC(=O)Nc2cccc(C(F)(F)F)c2)c1 (stereo not drawn),10%,-9%,?,-5%,-1%,-21%
CCOC(=O)c1sc2ncn(/N=C/c3cccnc3)c(=O)c2c1C,0.071µM*,8%,4%,4%,-1%,-28%
